Reference: PubChem BioAssay (Tox21)
Several values for one entry are separate records, joined by “and”; a condition that tells them apart may be missing. Identical values can stand only once. Records with an inconclusive call do not appear. A call without a number means that no potency is given here. Where a structure was tested more than once in an assay, its records may differ in their call. Activity calls are given as the source filed them. Calls come from the whole dose curve; as a rule, active = well fitted cell-killing curve with a large enough effect in the repeat runs; inconclusive = weak or mixed curves, or effect the other way; inactive = flat fitted curve, though single readings scatter.

Experiment: Human pregnane X receptor (PXR) small molecule agonists, qHTS cell viability counter screen (AID 1346977); note: nearly all actives have a fitted effect of over 50% in size
Details: PXR-Luc HepG2 viability, CellTiter-Fluor, 24 h; series mostly up to 92.4 µM
Excerpt: U.S. Tox21 Program National Center for Advancing Translational Sciences [NCATS] NIH Chemical Genomics Center [NCGC] U.S. Environmental Protection Agency [EPA] National Institutes of Environmental Health Sciences [NIEHS] National Toxicology Program [NTP] U.S. Food and Drug Administration [FDA] Tox21 Assay Overview: The human pregnane X receptor (hPXR) regulates the expression of several drug metabolizing enzymes and induction of these proteins is a major mechanism for developing drug resistance in cancer. One such key enzyme catalyzing the drug metabolism is cytochrome P450 3A4 (CYP3A4). Changes in CYP3A4 expression affect drug metabolism, thereby reducing the therapeutic efficacy and altering toxicological response to a drug and which finally causes adverse drug interaction. To screen Tox21 libraries for compounds that activate hPXR-mediated CYP3A4 gene expression, PXR-Luc HepG2 cells were used. Also cytotoxicity of the compounds was tested in parallel by measuring the cell viability using CellTiter-Fluor assay system in the same wells.
Tox21 Assay Protocol Summary: PXR-Luc HepG2 cells were dispensed at 2,000 per well in 5uL of assay medium containing 5% charcoal-stripped FBS into white solid bottom 1536-well plates (Corning Life Sciences, Corning, NY) using a Multidrop Combi (Thermo Scientific, Waltham, MA) dispenser. The assay plates were incubated at 37 C and 5% CO2 for 5hr, and then 23nL of compounds dissolved in DMSO and positive control were transferred using a Pintool station (Wako, San Diego, CA). The assay plates were incubated at 37C and 5% CO2 for 24hr. For cytotoxicity read, after 23hr incubation at 37C, 1uL CellTiter-Fluor reagent (Promega Corporation, Madison, WI) was added to each well of the assay plates using Flying Reagent Dispenser (FRD, Aurora Discovery, San Diego, CA). After 1hr incubation at 37C and 5% CO2, the fluorescence signal was quantified using a ViewLux plate reader (PerkinElmer, Shelton, CT).
Potency is the fitted concentration of half-maximal effect.

Row | Structure (SMILES) | Potency
1 | COCCOCCOC | inactive
2 | CCCCCCCCCCCCCCCCCC(=O)OCC(O)CO (stereo not given) | inactive
3 | CC(C)(C)NCC(O)c1ccc(O)c(CO)c1 (stereo not given) | inactive
4 | CCCCOCCOCCSC#N | inactive
5 | CN(C)C=O | inactive
6 | CC(=O)OC/C=C(C)/C=C/C=C(C)/C=C/C1=C(C)CCCC1(C)C | inactive
7 | O=C(O)CN(CC(=O)O)CC(=O)O | inactive
8 | CO[C@H]1C=CO[C@@]2(C)Oc3c(C)c(O)c4c(O)c(c(/C=N/N5CCN(C)CC5)c(O)c4c3C2=O)NC(=O)/C(C)=C\C=C[C@H](C)[C@H](O)[C@@H](C)[C@@H](O)[C@@H](C)[C@H](OC(C)=O)[C@@H]1C | 35.5 µM (active) and 19.6 µM (active) and 23.7 µM (active)
9 | NC(=O)N/N=C/c1ccc([N+](=O)[O-])o1 | inactive and 27.3 µM (active) and 26.6 µM (active)
10 | C=C(C)OC(C)=O | inactive
11 | NCCNc1cccc2ccccc12 | 50.1 µM (active) and inactive
12 | O=c1c(-c2ccc(O)cc2)coc2cc(O)cc(O)c12 | inactive
13 | CC1=C(/C=C/C(C)=C/C=C/C(C)=C/C(=O)O)C(C)(C)CCC1 | inactive
14 | CC(C)CC(C)CC(O)CC(C)C (stereo not given) | inactive
15 | Cn1cnc2c1c(=O)[nH]c(=O)n2C | inactive
16 | COC(=O)c1ccc(C=O)cc1 | inactive
17 | OC[C@@H](O)[C@@H](O)[C@H](O)[C@H](O)CO | inactive
18 | CCn1cc(C(=O)O)c(=O)c2ccc(C)nc21 | inactive
19 | CC(=O)c1ccc(S(=O)(=O)NC(=O)NC2CCCCC2)cc1 | inactive
20 | Oc1cccc(O)c1 | inactive

Row | Structure (SMILES) | Potency
21 | C[C@]12C=CC(=O)C=C1CC[C@@H]1[C@@H]2C(=O)C[C@@]2(C)[C@H]1CC[C@]2(O)C(=O)CO | inactive
22 | Cc1cccc(C)c1O | inactive
23 | Cc1c(N(C)C)c(=O)n(-c2ccccc2)n1C | inactive
24 | O=C(O)Cc1cccc2ccccc12 | inactive
25 | CC(=O)/C=C/C1=C(C)CCCC1(C)C | inactive
26 | CCCCOCCOCCOC(C)=O | inactive
27 | COc1ccc(C(=O)c2ccccc2)c(O)c1 | inactive
28 | C[C@]12CC[C@@H]3c4ccc(O)cc4CC[C@H]3[C@@H]1CCC2=O | inactive
29 | COc1ccccc1NC(=O)CC(C)=O | inactive
30 | CCOCCO | inactive
31 | C=CCOC(=O)CC(C)C | inactive
32 | NC(=O)c1ccc([N+](=O)[O-])cc1Cl | inactive
33 | CC(C)Cc1ccc(C(C)C(=O)O)cc1 (stereo not given) | inactive
34 | COc1cc2c(c(OC)c1OC)-c1ccc(OC)c(=O)cc1[C@@H](NC(C)=O)CC2 | inactive
35 | COC1=CC(=O)C[C@@H](C)[C@]12Oc1c(Cl)c(OC)cc(OC)c1C2=O | inactive
36 | O=c1cc[nH]c(=O)[nH]1 | inactive
37 | OCCCc1ccccc1 | inactive
38 | O=C(O)CCCCC1CCSS1 (stereo not given) | inactive
39 | CCOC(=O)C(C)(C)Oc1ccc(Cl)cc1 | inactive
40 | O=C(OCc1ccccc1)c1ccccc1 | inactive
